Assay outcomes as filed in PubChem.
Only some compounds are listed: those with a hit (about 21% of all), similar ones and a draw of the others.
Shiga inhibitor = blocks Shiga toxin action in Vero cells. Vero cells, Shiga toxin protein synthesis inhibition reporter. inhibition, % at 38.7 µM. 9.2% of 290,000 active; in the data active = inhibition mostly above about 28%, no sharp cut-off; inactive = mostly below about 43%
AMA1 RON2 block = inhibitors of Plasmodium falciparum AMA1-RON2 interaction; AlphaScreen AMA1-biotinylated RON2 peptide binding; Potency, µM (highest dose often 58.2 µM), hits mostly inhibitors; 0.2% of 360,000 active; also: nearly all actives have a fitted effect of over 45% in size
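AMA1 (3D7) with his tag at 25 nM final met compounds first, then biotinylated RON2 peptide at 25 nM; detection used donor plus acceptor beads, 10 µg/mL apiece, read by AlphaScreen after 30 min at room temperature.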
CHX counter = affects cycloheximide protein synthesis inhibition readout, counter-screen | 12% of 300,000 active | max response, % | AID 2314 | cell reporter, cycloheximide protein synthesis inhibition counterscreen; in the data active = max response mostly above about 13%, no sharp cut-off; inactive = mostly below about 14%; also: read at 38.3 µM for the half of the compounds with a filed dose
Pf growth 96h = inhibits malaria parasite growth, 96 h; P. falciparum luciferase reporter growth, 96 h; Potency, µM (titrated, usually from 28.7 µM), actives largely listed as inhibitors; 6.9% of 320,000 active
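Erythrocytes infected with luciferase-expressing P. falciparum were dispensed at 2% hematocrit and 0.05% parasitemia (final), then incubated with compounds 96 hours at 37 C in 5% CO2. Luminescence after detection reagent addition reported growth.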
Pf growth 48h = inhibits P. falciparum growth in the first generation, 48 h; P. falciparum luciferase growth in erythrocytes, 48 h; Potency, µM (top dose mostly 28.7 µM), most hits filed as inhibitors; 5.9% of 310,000 active
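Firefly luciferase activity from engineered P. falciparum reports growth; inhibitors lower the luminescent signal. Cultures contained 2% hematocrit erythrocytes at 0.1% final parasitemia.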
HCV inh = blocks hepatitis C virus; Huh7.5.1 HCVcc-Cre infection, luciferase reporter, 44 h; Potency, µM (highest dose often 41.8 µM), most hits filed as inhibitors; 3.4% of 340,000 active; AID 651820
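1,000 cells/well; 4 h culture; + compound; + HCVcc-Cre (~0.5 moi); 44 h; luciferase substrate, RT 15 min; read 15 sec.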
A number is an active result; [ ] = another dose, or the depositor's remark. Unless noted, calls follow the shape of the dose curve; as a rule, active = well fitted curve in the direction sought with a large enough effect; inconclusive = small, poorly fitted or top-dose-only effect, or another doubt; inactive = no such curve, though single readings can be large; an effect the other way counts as inactive or inconclusive.

For CCOc1ccccc1NS(=O)(=O)c1cccs1 the results were Shiga inhibitor inactive, AMA1 RON2 block inconclusive, CHX counter inactive, Pf growth 48h inactive and HCV inh inactive.
CC(=O)c1ccccc1OCCOc1ccccc1C(C)=O was read as Shiga inhibitor inactive, AMA1 RON2 block inactive, CHX counter inactive, Pf growth 96h inconclusive, Pf growth 48h inconclusive and HCV inh inactive.
`Cc1cccc(C)c1Nc1nnc(SCC(=O)c2ccc(Br)s2)s1` gave Shiga inhibitor inactive, AMA1 RON2 block inactive, CHX counter inactive, Pf growth 96h inconclusive, Pf growth 48h inactive and HCV inh inactive.
Screening COc1ccc([C@@H]2C[C@H]3[C@@H](CN2S(=O)(=O)c2ccccc2)C(=O)C[C@@H](c2ccccc2)N3S(=O)(=O)c2ccc(C)cc2)cc1 returned AMA1 RON2 block inactive.
NC(=O)NC(CC(=O)N1CCc2ccccc2C1)c1ccc(Cl)cc1 (stereo unspecified) was read as Shiga inhibitor inactive, AMA1 RON2 block inactive, CHX counter inactive, Pf growth 96h inactive, Pf growth 48h inactive and HCV inh inactive.
For COC(=O)N1CCCCC1c1cc(C(=O)NCc2ccc(Cl)c(Cl)c2)no1 (stereo unspecified) the results were AMA1 RON2 block inactive.
`CSCCC(NC(=O)COc1ccccc1)C(=O)OC(C)C(=O)Nc1ccccc1C` (stereo unspecified) gave AMA1 RON2 block inactive, Pf growth 96h inactive, Pf growth 48h inactive and HCV inh inactive.
`COCCN(C(=O)CSc1nnc(-c2cccs2)n1N)c1c(N)n(Cc2ccccc2)c(=O)[nH]c1=O` gave Shiga inhibitor inactive, AMA1 RON2 block inactive, CHX counter inactive, Pf growth 96h inactive, Pf growth 48h inactive and HCV inh inactive.
Screening CCC(C)(C)c1ccc2c(c1)C(=O)c1ccccc1C2=O returned Shiga inhibitor 36.7, AMA1 RON2 block inactive, CHX counter 61.7, Pf growth 96h inconclusive, Pf growth 48h inactive and HCV inh inconclusive.
Screening COc1ccc(-c2nnc(SCC(=O)NC(C)C)n2CC2CCCO2)cc1OC (stereo unspecified) returned Shiga inhibitor inactive, AMA1 RON2 block inactive, CHX counter inactive, Pf growth 96h 3.3µM, Pf growth 48h inactive and HCV inh inactive.
COc1ccc(CC(=O)Nc2cc(S(=O)(=O)N3CCCC3)ccc2Cl)c(OC)c1 was read as AMA1 RON2 block inactive, Pf growth 96h 14.7µM, Pf growth 48h inconclusive and HCV inh inconclusive.
C#CCOCCOCCOCCNc1nc(N2CCN(C(=O)CCCCCCCCCCNC(=O)[C@@H](CCSC)n3cc(CCO)nn3)CC2)nc(N2CCN(C(=O)CCCCCCCCCCNC(=O)[C@H]([C@@H](C)CC)n3cc(CCCCCN)nn3)CC2)n1 was read as AMA1 RON2 block inconclusive, Pf growth 96h 2.1µM, Pf growth 48h 1.7µM and HCV inh inconclusive.
Screening NC(=O)c1ccc(N2CCN(S(=O)(=O)c3cccs3)CC2)c([N+](=O)[O-])c1 returned AMA1 RON2 block inactive and HCV inh 2.24µM.
Screening Cn1cccc1/C=C(/C#N)c1ccc(F)cc1 returned Shiga inhibitor inactive, AMA1 RON2 block inconclusive, CHX counter 26, Pf growth 96h inactive, Pf growth 48h inactive and HCV inh inconclusive.
COc1ccccc1NC(=O)NC1(C(=O)N2CCC(C)CC2)CCCCC1 was read as Shiga inhibitor inactive, AMA1 RON2 block inactive, CHX counter inactive, Pf growth 96h inactive, Pf growth 48h inactive and HCV inh inactive.
CC1CCCC(NC(=O)COC(=O)c2ccc(Cl)nc2)C1C (stereo unspecified) was read as AMA1 RON2 block inactive, Pf growth 96h inactive, Pf growth 48h inactive and HCV inh inactive.
`CCOC(=O)C(C)Sc1nc(N2CCOCC2)c2c(c1C#N)CC(C)(C)OC2` (stereo unspecified) gave AMA1 RON2 block inactive and HCV inh inactive.
`CS(=O)(=O)N1CCN(c2ccccc2NC(=O)Cc2ccccc2)CC1` gave Shiga inhibitor inactive, AMA1 RON2 block inactive, CHX counter inactive, Pf growth 96h inactive, Pf growth 48h inactive and HCV inh inactive.
Screening NC(=O)CSc1nnc(CNc2ccc(F)cc2)n1CC1CCCO1 (stereo unspecified) returned Shiga inhibitor inactive, AMA1 RON2 block inactive, CHX counter inactive, Pf growth 96h inactive[5.75 µM], Pf growth 48h inactive and HCV inh inactive.
Cc1ccc(C)c(C(=O)COc2ncnc3ccccc23)c1 was read as Shiga inhibitor 70, AMA1 RON2 block inactive, CHX counter inactive, Pf growth 96h inactive, Pf growth 48h inactive and HCV inh inactive.
`O=C(NCCSCc1ccco1)c1ccc(CN2CCOCC2)cc1` gave Shiga inhibitor inactive, AMA1 RON2 block inactive, CHX counter 9.4, Pf growth 96h inactive and HCV inh inactive.
`O=C(NN=Cc1ccc(O)cc1O)c1ccccc1NS(=O)(=O)c1cccs1` gave AMA1 RON2 block inactive and HCV inh inconclusive.
Screening Cn1c(=O)c2c(nc(SCCN3CCCCC3)n2Cc2ccccc2)n(C)c1=O returned Shiga inhibitor inactive, AMA1 RON2 block inactive, CHX counter inactive, Pf growth 96h 2.3µM, Pf growth 48h inconclusive and HCV inh inconclusive.
Screening N#Cc1c(-c2ccco2)cc(C2CC2)nc1N returned Shiga inhibitor inactive, AMA1 RON2 block inactive, CHX counter inactive, Pf growth 96h inactive, Pf growth 48h inactive and HCV inh 25µM.
Screening O=C(NCCCN1CCOCC1)c1ccc2nc(Cc3ccccc3F)oc2c1 returned Shiga inhibitor inactive, AMA1 RON2 block inactive, CHX counter 21.7, Pf growth 96h inactive and Pf growth 48h inactive.
Screening COc1ccc(C)cc1-n1nnnc1SCC(=O)NC1CCCC1 returned AMA1 RON2 block inactive, Pf growth 96h inactive, Pf growth 48h inconclusive and HCV inh inconclusive.
`Cc1ccc2oc(/N=C(\N)NC(=O)C(C)(C)C)nc2c1` gave Shiga inhibitor inactive, AMA1 RON2 block inactive, CHX counter 27, Pf growth 96h inactive, Pf growth 48h inactive and HCV inh inactive.
Screening COC(=O)c1ccc2c(=O)n(CCN3CCOCC3)c(SCC(=O)C(C)(C)C)nc2c1 returned Shiga inhibitor inactive, AMA1 RON2 block inactive, CHX counter inactive, Pf growth 96h 13.1µM, Pf growth 48h inconclusive and HCV inh inactive.
For NC(=O)[C@@H]1CCCN1 the results were Shiga inhibitor inactive and CHX counter inactive.
For COc1ccc(-n2nc3c(c2NC(=O)CCCl)CSC3)cc1 the results were Shiga inhibitor inactive, AMA1 RON2 block inactive, CHX counter inactive, Pf growth 96h inconclusive, Pf growth 48h inactive and HCV inh inactive.
Screening O=[N+]([O-])c1ccc(C(O)CN2CCN(c3ccccc3)CC2)cc1 (stereo unspecified) returned Shiga inhibitor inactive, AMA1 RON2 block inactive, CHX counter inactive, Pf growth 96h inconclusive, Pf growth 48h inconclusive and HCV inh inactive.
`COc1ccc(NC(=O)c2ccc(NC(=O)CN3CCN(c4ccc(O)cc4)CC3)cc2)cc1` gave AMA1 RON2 block inactive and HCV inh inconclusive.
For Clc1ccccc1/C=N/c1cc(-c2ccccc2)nn1-c1ccccc1 the results were Shiga inhibitor 51.6, AMA1 RON2 block inactive, CHX counter 32.9, Pf growth 96h inactive, Pf growth 48h inconclusive and HCV inh inactive.
